Rows were chosen to be rich in hits. Some 8% of all compounds tested hit in one or more screens of this group.
MCF10A rerep: induces DNA re-replication in MCF 10a normal breast cells; Potency, µM (top dose mostly 46.1 µM), for inactives: at the top dose activity, positive = re-replication, most hits filed as activators; actives 2.9% (n = 350,000); MCF 10A DNA re-replication, Hoechst nuclear intensity, 48 h; AID 624296; also: % of control where 0% means no effect; nearly all actives have a fitted effect of over 50% in size
HT1080NT lethal: kills 2HG-producing HT-1080-NT fibrosarcoma cells; actives 1.6% (n = 360,000); Potency, µM (doses to about 46.1 µM), without a hit: at the highest dose activity, negative = less viability, most hits filed as cytotoxic; HT-1080-NT fibrosarcoma viability, CellTiter-Glo ATP luminescence, 48 h;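 also: NT is the 2HG producing partner of a matched IDH1 knockdown line; 0% = DMSO-treated cells and -100% = media-only wells without cells; nearly all actives have a fitted effect of over 55% in size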
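A 48-hour cytotoxicity screen used HT-1080-NT cells plated 2 hours before compound delivery. ATP-based CellTiter-Glo luminescence measured viability, normalized to DMSO and no-cell controls.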
HT1080 IDH1KD tx: kills HT-1080 cells with IDH1 knockdown. HT-1080 IDH1 knockdown viability, ATP luminescence, 48 h. Potency, µM (top dose mostly 46.1 µM), without a hit: at the top dose activity, negative = toxicity, hits mostly cytotoxic. actives 2% (n = 360,000);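 also: 0% = DMSO wells and -100% = cell-free medium wells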
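Luminescent ATP read-out (CellTiter-Glo, 10 min at room temperature) after 48 h compound exposure at 37 °C gave viability of IDH1-knockdown HT-1080 cells. Activity was normalised to DMSO and cell-free wells, then fitted as concentration-response curves.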
KB-3-1 tox: KB-3-1 parental cell cytotoxicity; KB-3-1 viability, CellTiter-Glo ATP luminescence, 72 h; Potency, µM (top dose mostly 46.1 µM), hits mostly cytotoxic; actives 1.4% (n = 400,000); also: % is scaled to controls: 0 for no effect and ±100 for the full control effect; nearly all actives have a fitted effect of over 60% in size
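Using CellTiter-Glo luminescence, growth of non-resistant KB-3-1 adenocarcinoma cells is assessed 72 h after pin-tool compound addition at 37 °C. Normalized responses across the concentration series yield fitted curves.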
SW480 rerep: inducers of DNA re-replication in SW480 colon cancer cells | AID 624297 | Potency, µM (titrated, usually from 46.1 µM), inactives show top-dose re-replication activation, usual class: activators | actives 1.8% (n = 340,000) | SW480 DNA re-replication, Hoechst DNA content imaging, 48 h; also: % of control where 0% means no effect; nearly all actives have a fitted effect of over 55% in size
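Compounds, transferred as 23 nL by pin tool, were incubated with cells for 48 hr; DNA content per nucleus was then quantified by Hoechst staining and fluorescence plate imaging.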
KB-V1 cytotox: KB-V1 MDR subline cytotoxicity. KB-V1 MDR cells viability, CellTiter-Glo, 72 h. Potency, µM (top dose mostly 46.1 µM), actives largely listed as cytotoxic. actives 3.4% (n = 400,000); also: % is scaled to controls: 0 for no effect and ±100 for the full control effect; nearly all actives have a fitted effect of over 60% in size
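Cytotoxicity toward P-gp-expressing KB-V1 cells was determined as loss of CellTiter-Glo luminescence after 72 h at 37 degrees C. Compounds were tested in quantitative HTS format across a concentration range, with curves fitted to normalized data.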
* = called active by the depositor; i = inactive; u = inconclusive; x = no result given; [ ] = dose if it differs, or a comment. Calls follow the shape of the dose curve; as a rule, active = well fitted curve in the direction sought with a large enough effect; inconclusive = small, poorly fitted or top-dose-only effect, or another doubt; inactive = no such curve, though single readings can be large; an effect the other way counts as inactive or inconclusive. Potency is read from the fitted curve at half-maximal effect.

SMILES | MCF10A rerep | HT1080NT lethal | HT1080 IDH1KD tx | KB-3-1 tox | SW480 rerep | KB-V1 cytotox
O=C1N/C(=N\N=C\c2cccs2)SC1Cc1cccc(Cl)c1Cl (configuration not stated) | 1.46µM* | 4.61µM* | 6.51µM* | 5.17µM* | 7.31µM* | u
Cc1ccc2nc(C)c3c(c2c1)N(c1ccc(F)cc1)CC3 | 18.4µM* | 20.6µM* | 14.6µM* | u | -8.0% | u
COc1cc2c(cc1OC)CN(CC(=O)Nc1ccc(C)c(S(=O)(=O)N3CCOCC3)c1)CC2 | -1.5% | -2.6% | 0.0% | i | -4.7% | i
C[C@@H]1CN([C@H](C)CO)C(=O)c2cc(NC(=O)Cc3ccccc3)ccc2O[C@H]1CN(C)Cc1ccc(Oc2ccccc2)cc1 | 16.4µM* | u | u | u | u | u
CCOc1ccc(NC(=O)COC(=O)c2c(OC)cccc2OC)cc1 | 1.2% | 16.3% | 4.1% | i | -5.9% | i
C/C(=N/NC(=O)c1cc(O)c(O)c(O)c1)c1ccc([N+](=O)[O-])cc1 | 0.7% | -12.9% | -0.2% | i | 4.5% | i
CCC(CC)NC(=O)CC(c1ccccc1)c1ccccc1 | 1.7% | 12.8% | -4.0% | i | -4.3% | i
Cc1cccc(C(=O)Nc2ccc(C(=O)/C=C/c3cccnc3)cc2)c1 | u | u | 18.4µM* | i | 20.6µM* | u
COC(=O)N/N=C/c1cn(Cc2c(Cl)cccc2Cl)c2ccccc12 | -40.2% | -1.8% | -7.3% | i | -40.6% | 16.4µM*
CC(=O)NC1C(=O)N(CCc2ccccc2)c2ccc(Br)cc21 (configuration not stated) | 26.7% | 0.4% | -8.0% | i | 2.1% | 5.8µM*
CC(C(=O)Nc1ccccc1)N1CCN(c2ccccn2)CC1 (configuration not stated) | -16.0% | 4.5% | -0.3% | i | 5.9% | i
CC(=O)Nc1cccc(-c2ccnc3c2CC(C)(C(=O)Nc2ccc(F)c(Cl)c2)O3)c1 (configuration not stated) | x | u | u | u | x | 20.6µM*
COC(=O)c1c(NC(=O)c2ccc(S(=O)(=O)N(C)C3CCCCC3)cc2)sc2c1CCN(C)C2 | x | x | x | i | x | i
COc1cccc(C(=O)NCc2nnc(SCC(=O)Nc3nccs3)n2-c2ccccc2)c1 | 14.9% | 0.0% | 9.5% | i | -2.4% | i
c1ccc(-n2c(-c3ccncc3)nnc2-c2ccco2)cc1 | 9.9% | 3.7% | -4.3% | i | -4.8% | i
CCOCCCNC(=O)CSCc1nc(-c2ccc(SC)cc2)oc1C | 4.4% | 4.7% | -2.8% | i | -7.7% | i
CCOC(=O)N1CCC(NC(=O)CCc2c(C)nc3c(c(C)nn3C(C)(C)C)c2C)CC1 | 4.0% | u | u | u | 8.1% | 3.66µM*
CC(=O)Nc1ccc(SCC(=O)c2cc(C)n(-c3ccccc3F)c2C)cc1 | 23.1µM* | -8.8% | -9.9% | u | 14.7% | u
O=C(CN1CCN(C(=O)c2cccc(S(=O)(=O)N3CCCC3)c2)CC1)Nc1ccccc1Cl | 11.6% | -1.0% | 0.3% | i | -12.3% | i
CN(C)C(=O)C1(c2ccccc2)CCN(S(=O)(=O)c2ccccc2)CC1 | 0.4% | -4.0% | -3.8%[9.24 µM] | u | -7.5% | 20.6µM*
COc1ccccc1N1CCN(Cc2ccc(C(=O)O)cc2)CC1 | 9.9% | 0.5% | 1.7% | i | -6.3% | u
O=C(Cc1ccccc1)Nc1cccc(-c2nnc(-c3ccco3)o2)c1 | u | -2.4% | -2.7% | i | -0.1% | i
C[C@]12c3[nH]c4ccc(Cl)cc4c3CCN1C(=O)[C@@H](CC(=O)NCC13CC4CC(CC(C4)C1)C3)C[C@@H]2C(=O)N1CCOCC1 | u | 23.1µM* | u | u | u | u
CC(NC(=O)/C(C#N)=C/c1ccc(N2CCOCC2)cc1)c1ccccc1 (configuration not stated) | 20.6µM* | 3.1% | -17.1% | i | u | i
Cc1ccc(-n2[nH]c(C)c(C=Nc3ccc(C)cn3)c2=O)cc1 | -0.6% | 7.94µM* | 0.0% | u | -4.5% | u
SMILES | MCF10A rerep | HT1080NT lethal | HT1080 IDH1KD tx | KB-3-1 tox | SW480 rerep | KB-V1 cytotox
COc1ccc(O)c(-c2cc(-c3cccc(Br)c3)n[nH]2)c1 | u | u | u | i | -18.8%[9.22 µM] | u
Cn1c(/C=C/c2ccc(Cl)cc2Cl)c([N+](=O)[O-])c(=O)n(C)c1=O | 2.91µM* | -19.2% | -18.3% | 7.31µM* | 9.2µM* | u
CCN(CC)S(=O)(=O)c1cccc(-c2nnc(SCCOc3ccccc3)o2)c1 | 9.3% | u | -8.5% | u | -2.2% | 16.4µM*
COc1ccc(C2NN=C(c3c[nH]c4ccccc34)C2O)cc1 (configuration not stated) | 23.2% | -12.8% | -6.2% | i | u | i
Cc1ccc(C(=O)NC(=S)N2CCN(c3ccccc3F)CC2)cc1 | 2.1% | -0.1% | -8.0% | u | 23.1µM* | i
CCN(C(=O)CSc1nc(C)nc2sc(C)c(C)c12)C1CCS(=O)(=O)C1 (configuration not stated) | -3.0% | -3.1% | -2.4% | i | -21.2% | i
C/C(=N/NC(=O)c1cccs1)c1ccc(N2CCOCC2)cc1 | -1.6% | -2.8% | 0.0% | i | 0.517µM* | i
COc1ccc(C(=O)CCNc2ccc(C)c(Cl)c2)cc1 | 3.5% | 0.7% | 2.3% | i | -0.8% | i
O=C([C@@H]1CCCN1C(=O)c1cccs1)N1CCN(S(=O)(=O)c2cccc(F)c2)CC1 | -7.9% | 3.7% | 0.0% | i | -9.5% | i
O=C(Nc1cc(=O)[nH]c(=O)[nH]1)c1cc(Cl)ccc1Cl | u | u | 3.26µM* | 4.11µM* | 20.6µM* | u
COc1cc(C(=O)Oc2cc(C)[nH]c(=O)c2[N+](=O)[O-])cc(OC)c1OC | 1.7% | -4.8% | 1.5% | i | -2.2% | i
C=C1c2cc(OC)ccc2NC(=O)N1CC | 12.1% | 0.4% | -2.2% | i | -0.4% | 7.31µM*
Cc1ccc(NC(=O)CSCC(=O)N(C)Cc2ccc(Cl)c(Cl)c2)cc1 | 2.0% | -9.6% | 1.5% | i | -5.2% | 18.4µM*
CC(C)Cc1cc(C(=O)N2CCC(N3CCC(C(=O)N4CCCC4)CC3)CC2)n[nH]1 | -0.1% | 0.1% | 16.4% | i | -14.1% | i
O=C(Cc1cccs1)NCc1cccc(F)c1 | -2.4% | 6.9% | 0.9% | i | -12.7% | u
CCOC(=O)Nc1cccc(OCC(=O)Nc2ccccc2OCC)c1 | 10.1% | 5.8% | 3.0% | i | -14.7% | 6.51µM*
COC(=O)Nc1nc(C)c(C(=O)c2ccccc2)s1 | 9.2µM* | u | u | u | 14.6µM* | 7.31µM*
CCCCCCn1c(O)c(/C=C2\C=NN=C2c2ccccc2)sc1=S | u | -13.2% | u | i | u | u
Cc1cc(C(=O)C(C)OC(=O)c2ccc(NC(=O)CC#N)cc2)c(C)n1-c1ccc(OC(F)F)cc1 (configuration not stated) | 6.4% | -19.3% | 25.9µM* | 2.91µM* | 22.5% | 18.4µM*
CC(=O)c1cccc(NC(=O)C(C)OC(=O)c2ccc(S(C)(=O)=O)c([N+](=O)[O-])c2)c1 (configuration not stated) | x | x | x | u | x | i
NC(Cc1c[nH]c2ccccc12)C(=O)NCc1ccco1 (configuration not stated) | 1.9% | 7.2% | 4.7% | i | -5.7% | i
CCN1CCN(c2ccc(S(=O)(=O)N3CCOCC3)cc2NC(=O)CC(NC(C)=O)c2ccccc2)CC1 (configuration not stated) | 4.2% | -1.8% | -0.5% | i | 4.0% | i

From PubChem BioAssay
